Results filed as inconclusive are left out. Activity calls are given as the source filed them. Unless noted, the call rests on the fitted dose curve; in most records, active means well fitted curve in the direction sought with a large enough effect in the repeat runs; inconclusive means weak or mixed curves; inactive means no such curve, though single readings can be large; an effect the other way counts as inactive or inconclusive.
Key:
[1] = qHTS assay to identify aromatase inhibitors - cell viability counter screen (AID 743084);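 further: cells stimulated with testosterone during compound exposure; nearly all actives have a fitted effect of over 55% in size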
[2] = qHTS assay to identify small molecule that activate the aryl hydrocarbon receptor (AhR) signaling pathway - cell viability counter screen (AID 743086);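 further: HepG2 liver cells carrying the AhR DRE luciferase reporter; series mostly up to about 70 µM; nearly all actives have a fitted effect of over 45% in size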
Summary of the method: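 Cytotoxicity counter screen: CellTiter-Fluor signal (30 min, 37 C) in 4000 HepG2 cells/well carrying the DRE-luciferase reporter, following 24 h compound exposure at 37 C.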

[3] = target: Peroxisome proliferator-activated receptor gamma (Homo sapiens) (UniProt P37231); assay: qHTS assay to identify small molecule agonists of the peroxisome proliferator-activated receptor gamma (PPARg) signaling pathway (AID 743094; active means well fitted activation curve with a large enough effect in the signal ratio in the repeat runs, not every such curve was filed as active; the % refers to the signal ratio)
Chain of Peroxisome proliferator-activated receptor gamma (Homo sapiens) (P37231 whole entry, looked up): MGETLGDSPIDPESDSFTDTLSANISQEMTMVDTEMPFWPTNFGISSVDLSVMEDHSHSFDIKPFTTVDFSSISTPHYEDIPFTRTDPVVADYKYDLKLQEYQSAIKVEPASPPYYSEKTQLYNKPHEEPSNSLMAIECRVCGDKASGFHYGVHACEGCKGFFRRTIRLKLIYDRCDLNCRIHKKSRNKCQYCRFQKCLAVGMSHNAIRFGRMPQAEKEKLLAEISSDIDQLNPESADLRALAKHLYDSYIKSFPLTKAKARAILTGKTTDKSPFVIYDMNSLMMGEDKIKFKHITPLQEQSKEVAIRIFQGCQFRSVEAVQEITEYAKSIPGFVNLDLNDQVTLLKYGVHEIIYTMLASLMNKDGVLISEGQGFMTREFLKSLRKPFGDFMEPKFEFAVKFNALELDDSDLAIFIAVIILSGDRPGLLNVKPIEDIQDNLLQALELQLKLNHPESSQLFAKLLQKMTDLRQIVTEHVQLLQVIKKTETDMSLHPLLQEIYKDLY
Summary of the method: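 Cells from the PPARg UAS-bla HEK293H line are plated and incubated 5 h at 37C. Compounds in DMSO are pinned in and left 17 h at 37C. LiveBLAzer B/G substrate is then added for 1 h at room temperature before fluorescence is measured.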

[4] = target: Peroxisome proliferator-activated receptor gamma (Homo sapiens) (UniProt P37231); assay: qHTS assay to identify small molecule antagonists of the peroxisome proliferator-activated receptor gamma (PPARg) signaling pathway (AID 743191; calls by dose curve; further: series mostly up to about 63 µM; nearly all actives have a fitted effect of over 30% in size)
Summary of the method: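 Beta-lactamase reporter under UAS control in HEK293H PPARg-bla cells; compound treatment 17 h at 37C. Read-out: fluorescence intensity after 1 h room-temperature incubation with LiveBLAzer B/G FRET substrate.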

[5] = qHTS assay to identify small molecule antagonists of the peroxisome proliferator-activated receptor gamma (PPARg) signaling pathway - cell viability counter screen (AID 743194); further: nearly all actives have a fitted effect of over 55% in size
Summary of the method: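 Viability was measured as CellTiter-Glo luminescence in GeneBLAzer PPARg UAS-bla HEK293H cells. These cells had been exposed 17 h at 37 C to compounds together with rosiglitazone at 50 nM final, with the beta-lactamase readout taken in the same wells.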

[6] = qHTS assay for small molecule agonists of the antioxidant response element (ARE) signaling pathway - cell viability counter screen (AID 743203; calls by dose curve; further: nearly all actives have a fitted effect of over 55% in size)
Summary of the method: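 Cytotoxicity was tested in parallel with the ARE reporter screen. ARE-bla HepG2 cells were exposed to compounds for 16 hrs, and viability was taken from CellTiter-Glo luminescence.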

[7] = qHTS assay for small molecule activators of the heat shock response signaling pathway - cell viability counter screen (AID 743209); further: nearly all actives have a fitted effect of over 50% in size
Summary of the method: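 Cytotoxicity counter screen run in parallel with the HSE beta-lactamase reporter, using the same wells. HeLa HSE-bla cells received compound for 5 h at 37 C; ATP-based CellTiter-Glo luminescence was measured after 30 min at room temperature.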

[8] = qHTS assay for small molecule activators of the heat shock response signaling pathway (AID 743210; active means well fitted activation curve with a large enough effect in the signal ratio in the repeat runs, with a control signal flat, not every such curve was filed as active; the % refers to the signal ratio;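 further: HeLa cells with beta-lactamase reporter driven by heat shock elements; series mostly up to about 63 µM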)
Summary of the method: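 Fluorescence from a cleaved B/G FRET substrate (2.5 h, room temp) reports HSE-driven beta-lactamase in HeLa cells treated 5 h at 37 C with DMSO-dissolved compounds.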

[9] = qHTS assay to identify small molecule agonists of the peroxisome proliferator-activated receptor delta (PPARd) signaling pathway - cell viability counter screen (AID 743211); further: nearly all actives have a fitted effect of over 55% in size
Summary of the method: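 Read-out: CellTiter-Glo luminescence, 30 min RT, measured in the same wells as the beta-lactamase reporter. Cells: GeneBLAzer PPAR delta UAS-bla HEK293H, 3000 cells/well, compound exposure 17 h at 37C.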

[10] = qHTS assay to identify small molecule antagonists of the peroxisome proliferator-activated receptor delta (PPARd) signaling pathway - cell viability counter screen (AID 743213); further: nearly all actives have a fitted effect of over 50% in size
Summary of the method: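 Luminescence from CellTiter-Glo, added after the bla read and incubated 30 min at room temperature, gives viability of HEK293H PPARd-bla cells exposed to compounds for 17 h at 37 C with 300 nM L165041.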

[11] = qHTS assay to identify small molecule agonists of the farnesoid-X-receptor (FXR) signaling pathway - cell viability counter screen (AID 743218); further: nearly all actives have a fitted effect of over 45% in size
Summary of the method: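 Cells were seeded, left 5 h at 37 C and 5% CO2, then dosed with compound in DMSO for 16 h. After the beta-lactamase FRET read, CellTiter-Glo was added and luminescence measured 30 min later.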

[12] = qHTS assay to identify small molecule antagonists of the farnesoid-X-receptor (FXR) signaling pathway - cell viability counter screen (AID 743221; active means well fitted cell-killing curve with a large enough effect in the repeat runs, not every such curve was filed as active; further: nearly all actives have a fitted effect of over 50% in size)
Summary of the method: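 HEK 293T FXR-bla cells, 5 h pre-incubation; compound + CDCA 50 uM final, 16 h, 37 C; beta-lactamase FRET read first, then CellTiter-Glo luminescence, 30 min RT.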

[13] = target: Vitamin D3 receptor (Homo sapiens) (UniProt P11473); assay: qHTS assay to identify small molecule agonists of the vitamin D receptor (VDR) signaling pathway (AID 743222; calls by dose curve)
Chain of Vitamin D3 receptor (Homo sapiens) (P11473 whole entry, looked up): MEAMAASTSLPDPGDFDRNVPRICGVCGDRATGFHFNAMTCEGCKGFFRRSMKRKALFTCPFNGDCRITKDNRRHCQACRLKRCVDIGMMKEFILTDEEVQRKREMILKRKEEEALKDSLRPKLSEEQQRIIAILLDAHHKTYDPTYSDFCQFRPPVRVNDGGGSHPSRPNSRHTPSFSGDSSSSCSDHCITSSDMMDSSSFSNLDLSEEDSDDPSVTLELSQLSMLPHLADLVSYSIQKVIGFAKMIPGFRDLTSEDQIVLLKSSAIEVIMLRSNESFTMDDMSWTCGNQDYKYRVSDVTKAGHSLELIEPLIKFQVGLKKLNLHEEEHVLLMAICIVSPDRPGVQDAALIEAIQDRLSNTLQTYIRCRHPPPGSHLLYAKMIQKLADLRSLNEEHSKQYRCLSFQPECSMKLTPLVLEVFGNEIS
Summary of the method: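 Cells carrying a VDR-driven beta-lactamase reporter are seeded at 2,000 per well and rested 4 h. Compounds in DMSO are added for 16 h at 37C, and FRET substrate fluorescence is measured after 2 h at room temperature.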

[14] = target: Vitamin D3 receptor (Homo sapiens) (UniProt P11473); assay: qHTS assay to identify small molecule antagonists of the vitamin D receptor (VDR) signaling pathway (AID 743223; active means well fitted inhibition curve with a large enough effect in the signal ratio in the repeat runs, not every such curve was filed as active; the % refers to the signal ratio)
Summary of the method: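 Beta-lactamase reporter read-out: FRET substrate fluorescence after 2 h at room temperature, following 16 h exposure of VDR-bla cells to test compound plus 3 nM (final) 1alpha,25-dihydroxyvitamin D3 agonist at 37C.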

[15] = target: Aryl hydrocarbon receptor (Homo sapiens) (UniProt P35869); assay: qHTS assay to identify small molecule that activate the aryl hydrocarbon receptor (AhR) signaling pathway (AID 743085);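 further: HG2L7.5c1 human HepG2 liver cells with stably integrated DRE-driven firefly reporter; series mostly up to about 70 µM; nearly all actives have a fitted effect of over 15% in size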
Chain of Aryl hydrocarbon receptor (Homo sapiens) (P35869 whole entry, looked up): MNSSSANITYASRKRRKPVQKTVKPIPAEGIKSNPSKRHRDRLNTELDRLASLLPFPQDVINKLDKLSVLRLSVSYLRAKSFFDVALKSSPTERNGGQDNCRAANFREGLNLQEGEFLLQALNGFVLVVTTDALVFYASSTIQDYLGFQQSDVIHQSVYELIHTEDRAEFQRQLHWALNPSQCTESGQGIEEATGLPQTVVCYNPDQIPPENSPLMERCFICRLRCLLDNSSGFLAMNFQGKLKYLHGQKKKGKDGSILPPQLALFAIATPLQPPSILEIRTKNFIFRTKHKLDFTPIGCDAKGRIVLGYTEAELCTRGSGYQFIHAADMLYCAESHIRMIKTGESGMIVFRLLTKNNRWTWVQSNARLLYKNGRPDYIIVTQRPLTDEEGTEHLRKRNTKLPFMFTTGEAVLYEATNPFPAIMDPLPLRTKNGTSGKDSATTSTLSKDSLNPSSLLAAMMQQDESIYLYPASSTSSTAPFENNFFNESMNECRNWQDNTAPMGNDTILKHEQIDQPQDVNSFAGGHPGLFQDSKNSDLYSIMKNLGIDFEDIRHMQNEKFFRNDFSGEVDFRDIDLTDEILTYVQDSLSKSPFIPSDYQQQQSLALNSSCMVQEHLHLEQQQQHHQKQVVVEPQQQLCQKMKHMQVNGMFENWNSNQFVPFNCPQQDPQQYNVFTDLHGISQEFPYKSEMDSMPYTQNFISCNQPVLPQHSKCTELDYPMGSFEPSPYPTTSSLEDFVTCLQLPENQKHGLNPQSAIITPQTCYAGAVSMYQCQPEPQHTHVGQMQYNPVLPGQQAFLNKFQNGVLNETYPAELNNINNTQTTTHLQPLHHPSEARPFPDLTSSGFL
Summary of the method: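 Luminescence read-out: ONE-Glo reagent, 30 min at room temperature, in HG2L7.5c1 HepG2 reporter cells treated 24 h at 37C. Viability was measured beforehand by CellTiter-Fluor fluorescence after 30 min at 37C.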

[16] = qHTS assay for small molecule agonists of the antioxidant response element (ARE) signaling pathway (AID 743202; active means well fitted activation curve with a large enough effect in the signal ratio in the repeat runs, not every such curve was filed as active; the % refers to the signal ratio)
Summary of the method: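 Beta-lactamase reporter activity, read as fluorescence intensity, reflects ARE/Nrf2 pathway induction in HepG2 cells after 16 h compound exposure at 37 C; substrate loading was 2 h at room temperature.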

[17] = target: Peroxisome proliferator-activated receptor delta (Homo sapiens) (UniProt Q03181); assay: qHTS assay to identify small molecule antagonists of the peroxisome proliferator-activated receptor delta (PPARd) signaling pathway (AID 743215; active means well fitted inhibition curve with a large enough effect in the signal ratio in the repeat runs, not every such curve was filed as active; the % refers to the signal ratio;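 further: cells stimulated with agonist L165041 at 300 nM final during compound exposure; series mostly up to about 62 µM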)
Chain of Peroxisome proliferator-activated receptor delta (Homo sapiens) (Q03181 whole entry, looked up): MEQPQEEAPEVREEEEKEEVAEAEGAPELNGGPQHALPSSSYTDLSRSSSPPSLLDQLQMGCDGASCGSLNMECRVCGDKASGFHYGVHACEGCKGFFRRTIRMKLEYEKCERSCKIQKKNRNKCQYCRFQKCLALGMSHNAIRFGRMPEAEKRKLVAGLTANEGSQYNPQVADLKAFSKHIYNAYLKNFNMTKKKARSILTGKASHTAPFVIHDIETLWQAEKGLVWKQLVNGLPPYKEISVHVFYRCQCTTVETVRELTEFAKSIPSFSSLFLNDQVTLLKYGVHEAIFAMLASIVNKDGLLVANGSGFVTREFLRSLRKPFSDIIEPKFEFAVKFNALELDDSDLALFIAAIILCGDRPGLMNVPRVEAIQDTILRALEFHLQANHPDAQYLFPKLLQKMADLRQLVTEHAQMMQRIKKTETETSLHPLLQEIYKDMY
Summary of the method: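 Cells: HEK293H with a UAS-driven beta-lactamase reporter responsive to PPARd. Compounds were co-added with L165041 (300 nM, final) and incubated 17 h at 37 C before a 2 h room-temperature FRET substrate step and fluorescence reading.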

[18] = target: Bile acid receptor (Homo sapiens) (UniProt Q96RI1); assay: qHTS assay to identify small molecule antagonists of the farnesoid-X-receptor (FXR) signaling pathway (AID 743217; active means well fitted inhibition curve with a large enough effect in the signal ratio in the repeat runs, not every such curve was filed as active; the % refers to the signal ratio)
Chain of Bile acid receptor (Homo sapiens) (Q96RI1 whole entry, looked up): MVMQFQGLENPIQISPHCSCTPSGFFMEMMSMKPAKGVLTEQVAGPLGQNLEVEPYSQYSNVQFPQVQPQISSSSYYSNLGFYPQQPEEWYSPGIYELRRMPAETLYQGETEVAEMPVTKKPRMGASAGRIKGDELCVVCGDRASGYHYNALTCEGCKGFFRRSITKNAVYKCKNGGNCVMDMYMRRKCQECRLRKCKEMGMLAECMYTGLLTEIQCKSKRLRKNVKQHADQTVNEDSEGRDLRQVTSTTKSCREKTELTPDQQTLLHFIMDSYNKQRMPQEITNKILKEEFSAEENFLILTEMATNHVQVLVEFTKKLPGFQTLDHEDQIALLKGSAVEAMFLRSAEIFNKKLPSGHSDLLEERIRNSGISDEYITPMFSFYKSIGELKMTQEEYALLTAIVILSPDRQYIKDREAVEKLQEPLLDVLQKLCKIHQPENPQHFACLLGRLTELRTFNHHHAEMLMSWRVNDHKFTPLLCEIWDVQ
Summary of the method: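 Cells carrying a UAS-driven beta-lactamase reporter (GeneBLAzer FXR-UAS-bla HEK 293T) were plated and rested 5 h at 37 °C. Compounds in DMSO were added alongside chenodeoxycholic acid agonist at 50 uM final and left 16 h at 37 °C before FRET substrate readout.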

[19] = target: Bile acid receptor (Homo sapiens) (UniProt Q96RI1); assay: qHTS assay to identify small molecule agonists of the farnesoid-X-receptor (FXR) signaling pathway (AID 743220; active means well fitted activation curve with a large enough effect in the signal ratio in the repeat runs, not every such curve was filed as active; the % refers to the signal ratio)
Summary of the method: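 FXR-UAS-bla HEK 293T cells carrying a UAS-driven beta-lactamase reporter were plated for 5 h at 37C/5% CO2, then exposed to DMSO-dissolved Tox21 10K compounds for 16 h at 37C. A LiveBLAzer B/G FRET substrate was loaded for 2 h at room temperature before fluorescence reading.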

[20] = target: Peroxisome proliferator-activated receptor delta (Homo sapiens) (UniProt Q03181); assay: qHTS assay to identify small molecule agonists of the peroxisome proliferator-activated receptor delta (PPARd) signaling pathway (AID 743212; calls by dose curve)
Summary of the method: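 Steps: seed PPARd-bla HEK293H cells; incubate 5 h, 37 C, 5% CO2; add compounds in DMSO; incubate, 37 C; add LiveBLAzer B/G FRET substrate; hold 2 h at room temperature; measure fluorescence.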

Measured: Potency

CCOC(=O)CC(O)(CC(=O)OCC)C(=O)OCC
not listed: [15] | [16] | [17] | [18] | [19] | [20]
inactive: all other assays above

CCC[Si](OC)(OC)OC
not listed: [3] | [4] | [5] | [10] | [20]
inactive: all other assays above

N#Cc1ccc(CC(=O)c2cccc(C(F)(F)F)c2)cc1
not listed: [12] | [14] | [15] | [18] | [19] | [20]
inactive: all other assays above

CCCN(C1CCN(C(=O)C2CCNCC2)CC1)[C@@H]1CCc2ccc(OC)cc2C1
inactive: [1] | [2] | [3] | [4] | [5] | [7] | [8] | [20] | [10] | [17] | [14]

O=[N+]([O-])c1cccc(I)c1
not listed: [9] | [10] | [14] | [15] | [18] | [19]
inactive: all other assays above

O=C(Cl)c1ccc(F)c(Cl)c1
not listed: [3] | [4] | [5] | [9] | [13] | [18] | [19]
inactive: all other assays above

O=C(N[C@@H](Cc1ccccc1)[C@@H](O)C(=O)N1C[C@@H](O)[C@@H](O)C1)c1cc2cc(Cl)ccc2[nH]1
inactive: [1] | [15] | [3] | [5] | [6] | [7] | [9] | [11] | [12] | [13] | [14]

CC(Cc1ccccc1)(NC(=O)CN)c1ccccc1 (stereo unspecified)
not listed: [9] | [10] | [13] | [15] | [16] | [18] | [20]
inactive: all other assays above

CC(CCl)OC(C)CCl (stereo unspecified)
not listed: [13] | [14] | [15] | [16] | [17] | [18] | [19] | [20]
inactive: all other assays above

CO[C@@H]1COCC[C@@H]1N[C@@H]1CC[C@@](C(=O)N2CCc3ncc(C(F)(F)F)cc3C2)(C(C)C)C1
not listed: [13] | [15] | [16] | [18] | [19] | [20]
inactive: all other assays above

CO[C@@H]1[C@@H](O[C@@H]2O[C@H](C)[C@@H](O[C@H]3C[C@@](C)(O)[C@@H](O)[C@H](C)O3)[C@H](N(C)C)[C@H]2O)[C@@H](CC=O)C[C@@H](C)[C@@H](O[C@@H]2CC[C@H](N(C)C)[C@@H](C)O2)/C=C/C=C/C[C@@H](C)OC(=O)C[C@H]1OC(C)=O
inactive: [1] | [15] | [3] | [4] | [5] | [6] | [7] | [8] | [9] | [12] | [13]

CCOC(OCC)OCC
not listed: [9] | [15] | [16] | [17] | [20]
inactive: all other assays above

C1CCN(CN2CCCCC2)CC1
not listed: [12] | [15] | [16] | [18] | [19]
inactive: all other assays above

CC(C)CCCCCCCOC(=O)c1ccc(C(=O)OCCCCCCCC(C)C)c(C(=O)OCCCCCCCC(C)C)c1
not listed: [2] | [8] | [12] | [14] | [16] | [18] | [19]
inactive: all other assays above

NC(=O)c1ccccc1
not listed: [11] | [13] | [15] | [17] | [20]
inactive: all other assays above

C/C(=C(\CCO)SS/C(CCO)=C(\C)N(C=O)Cc1cnc(C)nc1N)N(C=O)Cc1cnc(C)nc1N
not listed: [13] | [15] | [17] | [18] | [19]
inactive: all other assays above

O=[N+]([O-])c1ccccc1CCO
not listed: [9] | [12] | [15] | [16] | [18] | [19]
inactive: all other assays above

COc1ccc(CN(CCN(C)C)c2ncccn2)cc1
not listed: [15] | [16] | [20]
inactive: all other assays above

O=C(Nc1ccc2c(c1)Cc1ccccc1-2)C(F)(F)F
not listed: [4] | [15] | [16] | [17] | [20]
inactive: all other assays above
